# Results from the supplement of paper PMC3414501.
# Structures can show the parent of a compound that is named as a salt.
# Test system: S. cerevisiae NKY1551 his4x/his4B, sporulating;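 further: active if sensitivity score above 5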
# Test: HIS4 meiotic recombination assay sensitivity score (z-score vs DMSO controls); higher = stronger inhibition of sporulation/recombination, active = hit call of the paper
row,Structure (SMILES),HIS4 meiotic recombination assay sensitivity score
1,"CN(CCCN1c2ccccc2CCc2ccccc21)CC(=O)c1ccc(Cl)cc1 [Lofepramine] (stock concentration (mM, diluted 1:100): 10)",3.17 (inactive)
2,"CCc1nn(CCCN2CCN(c3cccc(Cl)c3)CC2)c(=O)n1CCOc1ccccc1 [Nefazodone] (stock concentration (mM, diluted 1:100): 9.3)",3 (inactive)
3,"N[C@@H](C(=O)N[C@@H]1C(=O)N2C(C(=O)O)=C(CSc3cn[nH]n3)CS[C@H]12)c1ccc(O)cc1 [Seapuron] (stock concentration (mM, diluted 1:100): 8.6)",0.57 (inactive)
4,"CN1CCN(c2nc3cc(C(F)(F)F)ccc3n3cccc23)CC1 (stock concentration (mM, diluted 1:100): 10)",-0.17 (inactive)
5,"C=C1/C(=C\C=C2/CCC[C@]3(C)[C@@H]([C@H](C)/C=C/[C@@H](O)C4CC4)CC[C@@H]23)C[C@@H](O)C[C@@H]1O [Calcipotriol] (stock concentration (mM, diluted 1:100): 10.1)",2.61 (inactive)
6,"COCc1c(C(C)C)nc(C(C)C)c(/C=C/[C@@H](O)C[C@@H](O)CC(=O)O)c1-c1ccc(F)cc1 [Cerivastatin] (stock concentration (mM, diluted 1:100): 10)",0.17 (inactive)
7,"CCc1oc2ccccc2c1C(=O)c1cc(Br)c(O)c(Br)c1 [Benzbromarone] (stock concentration (mM, diluted 1:100): 10)",-1.58 (inactive)
8,"CC(C)(O)c1ccccc1CC[C@@H](SCC1(CC(=O)O)CC1)c1cccc(/C=C/c2ccc3ccc(Cl)cc3n2)c1 [Montelukast] (stock concentration (mM, diluted 1:100): 9.6)",0.61 (inactive)
9,"O=C1Nc2ccc(Cl)cc2[C@@](C#CC2CC2)(C(F)(F)F)O1 [Efavirenz] (stock concentration (mM, diluted 1:100): 10.1)",-0.43 (inactive)
10,"O=C1[C@H](CC[C@H](O)c2ccc(F)cc2)[C@@H](c2ccc(O)cc2)N1c1ccc(F)cc1 [Ezetimibe] (stock concentration (mM, diluted 1:100): 10)",-0.94 (inactive)
11,"COc1ccccc1N1CCN(CC(O)COc2cccc3ccccc23)CC1 (centres undefined) [Naftopidil] (stock concentration (mM, diluted 1:100): 10)",5.23 (active)

# Test system: S. cerevisiae AD1-9 (efflux-pump deficient), vegetative growth in YPD
# Test: growth sensitivity score (doubling time z-score vs DMSO controls); higher = slower growth, strongly negative scores also mark growth inhibition (complete suppression), active = hit call of the paper
# Procedure, shortened: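 Saccharomyces cerevisiae strains BY4741 and AD1-9 were seeded in rich medium in microtiter plates at an OD600 of 0.065. Compounds were added at a 1:100 dilution of DMSO stock. Optical density was read every 15 min for 24 hours on a Tecan GENios reader. Average doubling time was the time taken to reach a set generation point divided by generation number, and the growth sensitivity score was (compound mean − DMSO-control mean)/DMSO-control SD, using eight DMSO controls per experiment.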
row,Structure (SMILES),growth sensitivity score
1,"Cc1sc(N)c(C(=O)c2cccc(C(F)(F)F)c2)c1C (stock concentration (mM, diluted 1:100): 10)",143 (active)
2,"O=C(NCCN1CCOCC1)c1ccc(Cl)cc1 [Moclobemide] (stock concentration (mM, diluted 1:100): 10)",0.15 (inactive)
3,"Cc1c(OCC(F)(F)F)ccnc1C[S+]([O-])c1nc2ccccc2[nH]1 (centres undefined) [Lansoprazole] (stock concentration (mM, diluted 1:100): 10.1)",2.67 (active)
4,"CN(C)[C@@H]1C(O)=C(C(=O)NCN2CCCC2)C(=O)[C@@]2(O)C(O)=C3C(=O)c4c(O)cccc4[C@@](C)(O)[C@H]3C[C@@H]12 [Rolitetracycline] (stock concentration (mM, diluted 1:100): 10)",-1.77 (inactive)
5,"Cc1c2oc3c(C)ccc(C(=O)N[C@@H]4C(=O)N[C@H](C(C)C)C(=O)N5CCC[C@H]5C(=O)N(C)CC(=O)N(C)[C@@H](C(C)C)C(=O)O[C@@H]4C)c3nc-2c(C(=O)N[C@@H]2C(=O)N[C@H](C(C)C)C(=O)N3CCC[C@H]3C(=O)N(C)CC(=O)N(C)[C@@H](C(C)C)C(=O)O[C@@H]2C)c(N)c1=O [Dactinomycin] (stock concentration (mM, diluted 1:100): 10)",-0.59 (inactive)
6,"COc1cc(C)c(Cc2cnc(N)nc2N)cc1OC [Ormetoprim] (stock concentration (mM, diluted 1:100): 10)",-2.46
7,"CCn1cc(C(=O)O)c(=O)c2cc(F)c(N3CCN(C)CC3)cc21 [Pefloxacin mesylate] (stock concentration (mM, diluted 1:100): 7.9)",3.65 (active)
8,"CN1CCN(C2=Nc3ccccc3Oc3ccc(Cl)cc32)CC1 [Loxapine succinate] (stock concentration (mM, diluted 1:100): 11)",6.01 (active)
9,"CN(CCCN1c2ccccc2CCc2ccccc21)CC(=O)c1ccc(Cl)cc1 [Lofepramine] (stock concentration (mM, diluted 1:100): 10)",51.9 (active)
10,"CNNCc1ccc(C(=O)NC(C)C)cc1 [Procarbazine hydrochloride] (stock concentration (mM, diluted 1:100): 8.6)",-0.84 (inactive)
11,"CC(=O)CCCCn1c(=O)c2c(ncn2C)n(C)c1=O [Pentoxifylline] (stock concentration (mM, diluted 1:100): 10)",-1.09 (inactive)
12,"CN1CCN(C2=Nc3cc(F)ccc3Cc3ccccc32)CC1 [Fluperlapine] (stock concentration (mM, diluted 1:100): 10)",2.12 (active)
13,"CN(C)CCc1c[nH]c2ccc(Cn3cncn3)cc12 [Rizatriptan benzoate] (stock concentration (mM, diluted 1:100): 10)",-1.17 (inactive)
14,"N[C@@H](C(=O)N[C@@H]1C(=O)N2C(C(=O)O)=C(CSc3cn[nH]n3)CS[C@H]12)c1ccc(O)cc1 [Seapuron] (stock concentration (mM, diluted 1:100): 8.6)",-1.14 (inactive)
15,"CCC(C)n1ncn(-c2ccc(N3CCN(c4ccc(OCC5COC(Cn6cncn6)(c6ccc(Cl)cc6Cl)O5)cc4)CC3)cc2)c1=O (centres undefined) [Itraconazole] (stock concentration (mM, diluted 1:100): 10.1)",21.4 (active)
16,"Cc1ccnc2c1NC(=O)c1cccnc1N2C1CC1 [Viramune] (stock concentration (mM, diluted 1:100): 10)",-1.4 (inactive)
17,"CCN1CCC[C@H]1CNC(=O)c1c(O)c(Cl)cc(Cl)c1OC [Raclopride] (stock concentration (mM, diluted 1:100): 10)",-1.88 (inactive)
18,"CC(C)(O)c1ccccc1CC[C@@H](SCC1(CC(=O)O)CC1)c1cccc(/C=C/c2ccc3ccc(Cl)cc3n2)c1 [Montelukast] (stock concentration (mM, diluted 1:100): 9.6)",0.91 (inactive)
19,"O=C1c2c(O)cc(O)cc2OC(c2ccc(O)c(O)c2)C1O (centres undefined) [Taxifolin] (stock concentration (mM, diluted 1:100): 10.1)",-0.17 (inactive)
20,"Nc1nc(Cl)nc2c1ncn2[C@@H]1O[C@H](CO)[C@@H](O)[C@H]1O [2-Chloroadenosine] (stock concentration (mM, diluted 1:100): 10)",-1.1 (inactive)
21,"Cc1nc2ccccn2c(=O)c1CCN1CCC(C(=O)c2ccc(F)cc2)CC1 [Pirenperone] (stock concentration (mM, diluted 1:100): 10)",-0.84 (inactive)
22,"Nc1nc2ccc(Cl)cc2c2nc(-c3ccco3)nn12 (stock concentration (mM, diluted 1:100): 10)",17.6 (active)
23,"CN1CC(=O)N2[C@H](c3ccc4c(c3)OCO4)c3[nH]c4ccccc4c3C[C@@H]2C1=O [Tadalafil] (stock concentration (mM, diluted 1:100): 10)",-2.54
